Source: PubChem BioAssay

Assay: Her2 expression decrease, cell viability multiplex – SKBR3 breast tumor cells, AlphaScreen, ATP viability, primary screen (AID 461);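 note: percent of carrier control wells set as 100% viability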
Conditions: SKBR3 Her2 protein level, 18-24 h, measured here: SKBR3 viability, ATP luminescence, at 10 µM

SMILES | viability [%]
CCc1nnc(NC(=O)c2ccc(COc3ccc(C)cc3)o2)s1 | 104
CC(C)Cn1c(CN2CCN(c3ccccc3F)CC2)nc2c1c(=O)[nH]c(=O)n2C | 93
O=C(CN(c1ccc(F)cc1)S(=O)(=O)c1ccc2c(c1)OCCO2)Nc1ccc2c(c1)OCO2 | 83
CC1(C)Cc2noc(N)c2C(C)(C)N1O | 121
COC(=O)CCn1nnc(-c2cccs2)n1 | 99.5
CCOc1ccc(N(C(C)=O)C2C=CS(=O)(=O)C2)cc1 (centres undefined) | 91.5
CS(=O)(=O)N1CCCC(C(=O)NCCCN2CCC(Cc3ccccc3)CC2)C1 (centres undefined) | 108
Cn1c(=O)cc(OCC(=O)NCCCN2CCN(c3cccc(Cl)c3)CC2)c2ccccc21 | 85.5
CCC(C)NC(=O)c1ccccc1NC(=O)C(C)N(c1ccccc1)S(C)(=O)=O (centres undefined) | 93
COc1ccc2nc3oc(C(=O)NC4CCN(Cc5ccccc5)CC4)cc3cc2c1 | 76.5
Cc1c(Cl)cccc1N1C(=O)c2ccccc2C1=O | 89.5
O=C(NC1CCCC1)C(c1ccco1)N(Cc1ccccc1)C(=O)c1csnn1 (centres undefined) | 88.5
O=C(O)Cn1cc(C(=O)c2ccco2)c2ccccc21 | 95
CC(C)(C)Cc1nc(-c2ccccn2)no1 | 95.5
COCC(=O)N(Cc1ccc(OC)cc1)Cc1nc2ccccc2c(=O)[nH]1 | 126
CCCN1C(=O)SC(CC(=O)Nc2ccc(Br)cc2)C1=O (centres undefined) | 105
COc1cccc(C(=O)n2cnnc2N)c1OC | 120
O=C(Cn1c(=O)n(Cc2ccc3c(c2)OCO3)c(=O)c2ccccc21)N1CCCc2ccccc21 | 87.5
CC(C)[C@H](NC(=O)NC1CCCC1)C(=O)O | 103
